# Laboratory results as given in article PMC11006913.
# Columns and labels:
# Test in all cases: PBM; 200 nM protein, PBS
# Details in all cases: dsDNA, one strand shown
# [1] = target: HOXD13 (Homo sapiens, UniProt P35453 263-343)
# [2] = target: PROP1 (Homo sapiens, UniProt O75360 56-141)
# [3] = target: PROP1 (Homo sapiens, UniProt O75360 56-141, F88S)
# [4] = target: HOXA4 (Homo sapiens, UniProt Q00056 201-287)
# [5] = target: MSX2 (Homo sapiens, UniProt P35548 130-214)
# [6] = target: MSX2 (Homo sapiens, UniProt P35548 130-214, F161Y)
# [7] = target: HOXC10 (Homo sapiens, UniProt Q9NYD6 254-340, K271E)
# [8] = target: ALX3 (Homo sapiens, UniProt O95076 139-225)
# [9] = target: T1, SIX6 (Homo sapiens, UniProt O95475 114-200, L167V)
# T1 sequence: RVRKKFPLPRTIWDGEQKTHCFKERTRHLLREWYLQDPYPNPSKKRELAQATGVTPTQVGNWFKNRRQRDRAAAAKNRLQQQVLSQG
# [10] = target: HOXD13 (Homo sapiens, UniProt P35453 263-343, T313A)
# Sequence of HOXD13 (Homo sapiens, UniProt P35453 263-343, T313A) (P35453 263-343 T313A): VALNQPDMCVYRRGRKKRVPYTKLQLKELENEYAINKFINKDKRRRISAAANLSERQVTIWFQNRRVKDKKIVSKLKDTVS
# Sequence of HOXC10 (Q9NYD6 254-340 K271E): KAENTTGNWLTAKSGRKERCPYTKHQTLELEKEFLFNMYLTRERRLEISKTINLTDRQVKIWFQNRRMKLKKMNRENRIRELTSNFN
# Sequence of MSX2 (Homo sapiens, UniProt P35548 130-214, F161Y) (P35548 130-214 F161Y): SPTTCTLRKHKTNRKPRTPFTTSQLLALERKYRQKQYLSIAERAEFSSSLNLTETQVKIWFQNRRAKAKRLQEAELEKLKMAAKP
# Sequence of MSX2 (Homo sapiens, UniProt P35548 130-214) (P35548 130-214): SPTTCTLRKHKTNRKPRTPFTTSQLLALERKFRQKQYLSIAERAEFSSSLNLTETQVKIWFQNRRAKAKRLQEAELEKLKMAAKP
# Sequence of HOXA4 (Q00056 201-287): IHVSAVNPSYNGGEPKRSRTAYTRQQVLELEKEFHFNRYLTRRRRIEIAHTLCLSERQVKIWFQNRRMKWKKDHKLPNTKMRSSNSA
# Sequence of PROP1 (Homo sapiens, UniProt O75360 56-141, F88S) (O75360 56-141 F88S): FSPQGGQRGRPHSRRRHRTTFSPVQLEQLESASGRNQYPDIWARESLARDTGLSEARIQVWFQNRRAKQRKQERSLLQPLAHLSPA
# Sequence of HOXD13 (Homo sapiens, UniProt P35453 263-343) (P35453 263-343): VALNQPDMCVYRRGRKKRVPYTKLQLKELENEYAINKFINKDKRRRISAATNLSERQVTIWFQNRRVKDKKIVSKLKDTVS
# Sequence of PROP1 (Homo sapiens, UniProt O75360 56-141) (O75360 56-141): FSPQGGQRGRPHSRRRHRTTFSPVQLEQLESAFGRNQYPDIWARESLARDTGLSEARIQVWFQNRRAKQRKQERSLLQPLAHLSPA
# Sequence of ALX3 (O95076 139-225): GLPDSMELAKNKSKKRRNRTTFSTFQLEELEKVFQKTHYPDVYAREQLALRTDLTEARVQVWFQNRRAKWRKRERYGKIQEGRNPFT
sequence,measurement,setting,value
TAATAGCA,binding signal,[1],"11 upbm affinity estimate (log intensity, higher = more binding, comparable within an allelic series)"
same,binding signal,[2],"9.06 upbm affinity estimate (log intensity, higher = more binding, comparable within an allelic series)"
same,binding signal,[3],"7.3 upbm affinity estimate (log intensity, higher = more binding, comparable within an allelic series)"
ATTCAAGC,binding signal,[4],"11 upbm affinity estimate (log intensity, higher = more binding, comparable within an allelic series)"
CTTAAAAG,binding signal,[4],"10.4 upbm affinity estimate (log intensity, higher = more binding, comparable within an allelic series)"
AGTCCTAA,binding signal,[5],"11.4 upbm affinity estimate (log intensity, higher = more binding, comparable within an allelic series)"
same,binding signal,[6],"11.2 upbm affinity estimate (log intensity, higher = more binding, comparable within an allelic series)"
ACAGATTG,binding signal,[5],"10.8 upbm affinity estimate (log intensity, higher = more binding, comparable within an allelic series)"
same,binding signal,[6],"10.8 upbm affinity estimate (log intensity, higher = more binding, comparable within an allelic series)"
AGTTTTAT,binding signal,[7],"11.3 upbm affinity estimate (log intensity, higher = more binding, comparable within an allelic series)"
ATTACTTC,binding signal,[5],"11.6 upbm affinity estimate (log intensity, higher = more binding, comparable within an allelic series)"
same,binding signal,[6],"11.5 upbm affinity estimate (log intensity, higher = more binding, comparable within an allelic series)"
TAATACTA,binding signal,[8],"10.2 upbm affinity estimate (log intensity, higher = more binding, comparable within an allelic series)"
AAGAATCA,binding signal,[5],"10.8 upbm affinity estimate (log intensity, higher = more binding, comparable within an allelic series)"
same,binding signal,[6],"10.6 upbm affinity estimate (log intensity, higher = more binding, comparable within an allelic series)"
ATTGCCAC,binding signal,[5],"11 upbm affinity estimate (log intensity, higher = more binding, comparable within an allelic series)"
same,binding signal,[6],"11 upbm affinity estimate (log intensity, higher = more binding, comparable within an allelic series)"
AAAATCGT,binding signal,[5],"11 upbm affinity estimate (log intensity, higher = more binding, comparable within an allelic series)"
same,binding signal,[6],"10.9 upbm affinity estimate (log intensity, higher = more binding, comparable within an allelic series)"
ACATGTTA,binding signal,[5],"10.7 upbm affinity estimate (log intensity, higher = more binding, comparable within an allelic series)"
ATTTTTGG,binding signal,[5],"10.7 upbm affinity estimate (log intensity, higher = more binding, comparable within an allelic series)"
same,binding signal,[6],"10.6 upbm affinity estimate (log intensity, higher = more binding, comparable within an allelic series)"
AAACGATC,binding signal,[5],"10.9 upbm affinity estimate (log intensity, higher = more binding, comparable within an allelic series)"
same,binding signal,[6],"10.8 upbm affinity estimate (log intensity, higher = more binding, comparable within an allelic series)"
ACATAAAT,binding signal,[7],"11.3 upbm affinity estimate (log intensity, higher = more binding, comparable within an allelic series)"
TCAACTAA,binding signal,[5],"11.2 upbm affinity estimate (log intensity, higher = more binding, comparable within an allelic series)"
same,binding signal,[6],"11 upbm affinity estimate (log intensity, higher = more binding, comparable within an allelic series)"
ATCATCGG,binding signal,[5],"10.9 upbm affinity estimate (log intensity, higher = more binding, comparable within an allelic series)"
same,binding signal,[6],"10.8 upbm affinity estimate (log intensity, higher = more binding, comparable within an allelic series)"
ATAAATAC,binding signal,[5],"11.3 upbm affinity estimate (log intensity, higher = more binding, comparable within an allelic series)"
same,binding signal,[6],"11.3 upbm affinity estimate (log intensity, higher = more binding, comparable within an allelic series)"
AATCGCAT,binding signal,[5],"10.9 upbm affinity estimate (log intensity, higher = more binding, comparable within an allelic series)"
same,binding signal,[6],"10.8 upbm affinity estimate (log intensity, higher = more binding, comparable within an allelic series)"
GCGATATA,binding signal,[5],"10.6 upbm affinity estimate (log intensity, higher = more binding, comparable within an allelic series)"
same,binding signal,[6],"10.5 upbm affinity estimate (log intensity, higher = more binding, comparable within an allelic series)"
ATCAAAAT,binding signal,[5],"11.2 upbm affinity estimate (log intensity, higher = more binding, comparable within an allelic series)"
same,binding signal,[6],"11.1 upbm affinity estimate (log intensity, higher = more binding, comparable within an allelic series)"
ATTTCTAA,binding signal,[5],"11.2 upbm affinity estimate (log intensity, higher = more binding, comparable within an allelic series)"
same,binding signal,[6],"11 upbm affinity estimate (log intensity, higher = more binding, comparable within an allelic series)"
CTCAATCC,binding signal,[5],"10.8 upbm affinity estimate (log intensity, higher = more binding, comparable within an allelic series)"
same,binding signal,[6],"10.7 upbm affinity estimate (log intensity, higher = more binding, comparable within an allelic series)"
AACAAGAG,binding signal,[5],"10.3 upbm affinity estimate (log intensity, higher = more binding, comparable within an allelic series)"
AAGCAAAT,binding signal,[5],"11.3 upbm affinity estimate (log intensity, higher = more binding, comparable within an allelic series)"
same,binding signal,[6],"11.1 upbm affinity estimate (log intensity, higher = more binding, comparable within an allelic series)"
AATCAGGC,binding signal,[5],"11.4 upbm affinity estimate (log intensity, higher = more binding, comparable within an allelic series)"
same,binding signal,[6],"11.2 upbm affinity estimate (log intensity, higher = more binding, comparable within an allelic series)"
GTAGTAAA,binding signal,[7],"11.1 upbm affinity estimate (log intensity, higher = more binding, comparable within an allelic series)"
CAAATAAG,binding signal,[5],"11.1 upbm affinity estimate (log intensity, higher = more binding, comparable within an allelic series)"
same,binding signal,[6],"10.9 upbm affinity estimate (log intensity, higher = more binding, comparable within an allelic series)"
AGATATCT,binding signal,[9],"10.8 upbm affinity estimate (log intensity, higher = more binding, comparable within an allelic series)"
CACATAAA,binding signal,[7],"11.3 upbm affinity estimate (log intensity, higher = more binding, comparable within an allelic series)"
same,binding signal,[10],"11.6 upbm affinity estimate (log intensity, higher = more binding, comparable within an allelic series)"
CAATCCGA,binding signal,[5],"10.8 upbm affinity estimate (log intensity, higher = more binding, comparable within an allelic series)"
same,binding signal,[6],"10.8 upbm affinity estimate (log intensity, higher = more binding, comparable within an allelic series)"
CAAATTCA,binding signal,[5],"10.9 upbm affinity estimate (log intensity, higher = more binding, comparable within an allelic series)"
same,binding signal,[6],"10.7 upbm affinity estimate (log intensity, higher = more binding, comparable within an allelic series)"
ACCTCAAT,binding signal,[5],"11 upbm affinity estimate (log intensity, higher = more binding, comparable within an allelic series)"
same,binding signal,[6],"10.9 upbm affinity estimate (log intensity, higher = more binding, comparable within an allelic series)"
GACCATTA,binding signal,[5],"11.8 upbm affinity estimate (log intensity, higher = more binding, comparable within an allelic series)"
same,binding signal,[6],"11.7 upbm affinity estimate (log intensity, higher = more binding, comparable within an allelic series)"
GGAAATAA,binding signal,[5],"11.7 upbm affinity estimate (log intensity, higher = more binding, comparable within an allelic series)"
same,binding signal,[6],"11.4 upbm affinity estimate (log intensity, higher = more binding, comparable within an allelic series)"
GCAGTAAA,binding signal,[7],"11.1 upbm affinity estimate (log intensity, higher = more binding, comparable within an allelic series)"
